High-throughput results deposited in PubChem by National Center for Advancing Translational Sciences (NCATS).
In the library only some 5.9% were active in any assay of this set; here they are far more common.
HepG2 tox = qHTS for Inhibitors of TGF-b: Cytotox Counterscreen; HepG2 CAGA-GFP viability, ATP luminescence, 18 h; Potency, µM (doses to about 46.1 µM), inactives show at the highest dose activity change, negative = cytotoxicity, hits mostly cytotoxic; hit rate 0.76% among 410,000; AID 588856, 2011
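CellTiter-Glo luminescence gave cytotoxicity after 18 hours at 37 degrees C. The cells were HepG2 CAGA-GFP in 1% FBS DMEM, stimulated with 500 pg/mL TGF-beta after compound addition. %Activity was normalised to no-cell wells (complete cell-killing) and DMSO (no toxicity), and curves were fitted and classified.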
TGFb SMAD3 inh = qHTS for Inhibitors of TGF-b. HepG2 CAGA-GFP TGF-b/SMAD3 reporter, GFP fluorescence, 18 h; TGF-beta stimulated, 500 pg/mL final. Potency, µM (top dose mostly 46.1 µM), for inactives: top-dose activity, negative = inhibition, usual class: inhibitors. hit rate 1.2% among 410,000. AID 588855, 2011; further: on the % scale 0 is the no-effect control and ±100 the full control effect; nearly all actives have a fitted effect of over 65% in size
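Smad-responsive CAGA-GFP expression was quantified in HEPG2 cells exposed to compounds and 500 pg/mL final TGF-beta for 18 h at 37 degrees C; unstimulated wells defined full inhibition.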
KB-V1 MDR tox = qHTS assay for MDR1-selective chemotherapeutics: Primary screen using the drug-selected MDR subline cells KB-V1; KB-V1 MDR cells viability, CellTiter-Glo, 72 h; Potency, µM (highest dose often 46.1 µM), hits mostly cytotoxic; hit rate 3.4% among 400,000; AID 1347076, 2019; further: on the % scale 0 is the no-effect control and ±100 the full control effect; nearly all actives have a fitted effect of over 60% in size
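Potencies derive from concentration-effect curves fitted to normalized luminescence (CellTiter-Glo) of KB-V1 cells treated for 72 h at 37 degrees C in phenol-red-free DMEM containing 10% FBS.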
ATXN viability = Viability Counterscreen for Primary qHTS for Inhibitors of ATXN expression. hit rate 0.49% among 400,000. Potency, µM (doses to about 56.7 µM), actives largely listed as cytotoxic. AID 651635, 2014. S2 cells (HEK-293 line with an ATXN2-luciferase reporter) viability, CellTiter-Fluor protease fluorescence, 24 h; further: nearly all actives have a fitted effect of over 40% in size
ATXN2 expr inh = Primary qHTS for Inhibitors of ATXN expression; HEK-293 ATXN2-luciferase reporter, luminescence, 24 h; Potency, µM (series often up to 57 µM), without a hit: top-dose activity change, negative = inhibition, actives largely listed as inhibitors; hit rate 0.72% among 360,000; AID 1745845, 2022; further: on the % scale 0 is the no-effect control and ±100 the full control effect; nearly all actives have a fitted effect of over 55% in size
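ATXN2-luciferase reporter cells (luciferase flanked by upstream and downstream ATXN2 gene portions) were treated 24 h at 37 °C with compounds at up to 57 uM. SteadyGlo luminescence gave expression; GF-AFC fluorescence gave viability.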
KB-3-1 tox = qHTS assay for MDR1-selective chemotherapeutics: Primary screen using the parental adenocarcinoma cell KB-3-1; KB-3-1 viability, CellTiter-Glo ATP luminescence, 72 h; Potency, µM (highest dose often 46.1 µM), actives largely listed as cytotoxic; hit rate 1.4% among 400,000; AID 1347075, 2019; further: on the % scale 0 is the no-effect control and ±100 the full control effect; nearly all actives have a fitted effect of over 60% in size
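Cells are dispensed, compounds pinned in, plates held at 37 °C for 72 h, then CellTiter-Glo is added and luminescence read after 10 minutes. Cell line: parental KB-3-1 in phenol-red-free DMEM, 10% FBS.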
An asterisk follows results filed as active; i = inactive; ? = inconclusive; · = no result given; ! = not active in a repeat; [ ] = dose if it differs, or a comment. The call rests on the fitted dose curve; in most records, active means well fitted curve in the direction sought with a large enough effect; inconclusive means small, poorly fitted or top-dose-only effect, or another doubt; inactive means no such curve, though single readings can be large; an effect the other way counts as inactive or inconclusive. Potency means the concentration at half of the fitted maximal effect.

SMILES | HepG2 tox | TGFb SMAD3 inh | KB-V1 MDR tox | ATXN viability | ATXN2 expr inh | KB-3-1 tox
Cc1c(NC(=O)c2ccc(COc3ccc4ccccc4c3)o2)c(=O)n(-c2ccccc2)n1C | -4.3% | -4.2% | 7.31µM* | i | 1.6% | 20.6µM*
O=C(c1cc(C(=O)NCCc2ccccc2)c(=O)n(CCc2ccccc2)c1)c1cc(Cl)ccc1O | -5.6% | ? | 2.31µM* | i | -24.5% | ?
COC(=O)c1[nH]c2ccccc2c1NC(=O)CN1CCN(c2cccc(OC)c2)C(C)C1 (stereo not drawn) | -35.7% | -3.4% | ? | i | ? | 18.4µM*
CC(=O)N1CCCc2cc(S(=O)(=O)N3CCCC(C(=O)N4CCN(c5cc(C)ccc5C)CC4)C3)ccc21 (stereo not drawn) | -4.4% | 12.6µM* | ? | 25.1µM*! | 20µM* | ?
O=S(=O)(Nc1ccc(Cc2ccncc2)cc1)c1ccc(Cl)s1 | -18.4% | ? | i | i | 1.1% | i
COCCN=C1N[C@@H](c2ccccc2)C(C(=O)OC)=C(C)N1Cc1ccccc1 | -16.3% | 0.9% | i | i | 0.0% | i
COc1cc(C2c3cc4c(cc3OC(NNC(N)=O)C2C)OCO4)cc(OC)c1OC (stereo not drawn) | -28.3% | ? | 7.31µM* | i | -1.4% | 0.517µM*
COc1ccc(CNCCC(c2ccc(OC)cc2)c2ccccc2OC)cc1 (stereo not drawn) | 11.2µM* | ? | ? | ? | -36.6% | ?
O=C(NCC(c1ccco1)S(=O)(=O)c1cccs1)c1ccc(F)c(F)c1 (stereo not drawn) | -14.4% | -11.9% | i | · | · | i
CCCCCCCCCCCCCCCC[n+]1ccc(/C=C/c2c(C)[nH]c3ccccc23)cc1 | -90.3% | ? | i | · | · | 1.3µM*
CCCn1c(NCc2ccco2)nc2ccccc21 | 0.0% | -15.3% | 20.6µM* | i | -4.7% | i
O=[N+]([O-])c1cccc(S(=O)(=O)Nc2ccc(Cc3ccncc3)cc2)c1 | -23.1% | -27.7% | 16.4µM* | i | · | i
COc1ccc(C)c2sc(N(CCN(C)C)C(=O)/C=C/c3cccs3)nc12 | 11.2µM* | ? | ? | ? | ? | ?
C=CCCc1ccc(C#N)c(SCc2c(C(=O)OCC)c3cc(OC(C)=O)c(Br)cc3n2C)n1 | -1.0% | ? | 2.59µM* | ? | 4.6% | ?
Cc1cc([N+](=O)[O-])nn1CCCC(=O)O | -3.9% | -6.4% | ? | i | 9.7% | i
CC(=O)N1CCCc2cc(S(=O)(=O)N3CCCC(C(=O)N4CCN(c5ccccc5)CC4)C3)ccc21 (stereo not drawn) | -31.2% | ? | i | ? | ? | ?
O=C(/C=C/c1cccc([N+](=O)[O-])c1)Nc1ccc(NC(=O)c2cccs2)cc1 | 27.1% | 9.2% | i | ? | ? | i
COc1ccc(NC(=O)c2nc(C)c(C3(C)CC(c4ccccc4)=NO3)s2)cc1 (stereo not drawn) | -19.3% | -9.0% | ? | i | 7.2% | 4.61µM*
COc1cccc(C(=O)Nn2c(-c3cccs3)nc3ccccc3c2=O)c1OC | -2.4% | -1.3% | ? | i | -20.0%[11.3 µM] | i
Cc1nc2c(ccc3nc(NC(=O)C4CC4)sc32)s1 | 3.2% | ? | 20.6µM* | i | -29.3% | ?
Nc1ccc(C(=O)c2cccs2)cn1 | 7.5% | -4.5% | i | i | · | i
CCc1ncn(CCc2ccccc2OC)c1C(C)C | · | · | ? | i | -3.1% | ?
COC(=O)CCCC(=O)NC1CCCN(C2Cc3ccccc3C2)C1 (stereo not drawn) | 2.0% | -0.2% | i | i | -21.2% | i
CC(C)CC(=O)Nc1ccc(Cl)c(-c2nc3ccccc3[nH]2)c1 | -12.3% | 0.7% | i | ? | -17.3% | i
COc1ccc(CCNC(=O)Cn2c(=O)c3sccc3n(CC(=O)Nc3cccc(C(F)(F)F)c3)c2=O)cc1OC | 1.8% | -1.6% | · | · | · | ·
SMILES | HepG2 tox | TGFb SMAD3 inh | KB-V1 MDR tox | ATXN viability | ATXN2 expr inh | KB-3-1 tox
Cc1ccc(-n2c(C)n[nH]c2=S)cc1 | -3.9% | 12.7% | ? | i | 16.7% | i
Cc1nn(-c2ccccc2)c(C)c1/C=N/NC(=O)c1cc(-c2ccc(Br)s2)[nH]n1 | 5.5% | 1.9% | ? | ? | ? | ?
CSc1ccc(S(=O)(=O)Nc2ccc3c4c(cccc24)CC3)cc1 | -22.7% | ? | 14.6µM* | i | -17.3% | 18.4µM*
Cn1c(=O)c(/C=C/c2ccccc2)nc2ccccc21 | -5.2% | 3.5% | 14.6µM* | i | 76.2% | ?
CCCC(=O)Nc1ccc(C(=O)NCCc2ccc(F)cc2)cc1 | 1.6% | 2.6% | 14.6µM* | i | 24.9% | i
CC1CCN(S(=O)(=O)N2CCCC(C(=O)NCc3ccc(F)cc3)C2)CC1 (stereo not drawn) | 0.9% | -16.0% | i | i | -19.3% | i
Cc1ccc(-c2cc(C(=O)N/N=C/c3c[nH]c4ccccc34)[nH]n2)cc1 | -58.9% | ? | 10.3µM* | i | -10.0% | 5.17µM*
CCOC(=O)C1CCCN(C(=O)c2cccnc2Oc2ccccc2)CC1 (stereo not drawn) | -1.9% | 7.5% | i | i | 2.4% | i
COC(=O)C[C@@H]1C=C[C@@H](NS(=O)(=O)c2ccc(OC)cc2)[C@@H](CO)O1 | · | · | i | · | · | i
COc1cc(OC)c2ccc(=O)oc2c1C(CCN1CCCC(C)C1)c1ccc2c(c1)OCO2 (stereo not drawn) | -46.0% | ? | i | 28.2µM* | -21.3% | i
COC(=O)c1ccc2c(c1)N(Cc1ccc(F)cc1)C(=O)c1ccccc1S2 | -3.2% | 0.0% | i | ? | -1.2% | i
